Publication PMC7862700, “An all-to-all approach to the identification of sequence-specific readers for epigenetic DNA modifications on cytosine”

Experiments:
Experiment in all cases: DAPPL (digital affinity profiling via proximity ligation, sequencing); 10 mM Tris-HCl pH 7.5, 50 mM NaCl, 1 mM DTT, 4% glycerol, room temperature, 30 min; GST-TFs on glutathione beads, 16-mer random dsDNA library, 0.1% formaldehyde crosslink after washing; high values mean tight binding
Settings in all cases: protein: recombinant; tags: N-terminal GST; dsDNA, one strand shown
[1] = target: T1, FEV (Homo sapiens, UniProt Q99581 1-238)
T1 sequence: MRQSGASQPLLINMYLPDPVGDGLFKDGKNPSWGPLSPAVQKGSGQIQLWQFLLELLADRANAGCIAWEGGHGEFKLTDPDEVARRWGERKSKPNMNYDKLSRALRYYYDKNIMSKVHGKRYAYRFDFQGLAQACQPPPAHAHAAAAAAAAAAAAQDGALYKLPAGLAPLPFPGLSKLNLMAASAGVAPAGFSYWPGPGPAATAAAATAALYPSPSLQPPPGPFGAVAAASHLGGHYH
Outline: (§1)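 In yeast, human transcription factors were expressed with a GST fusion, then pulled down on glutathione beads and given DNA barcodes. Pooled with a tag-only sample, they were exposed to 200 nmole of a 16-mer random double-stranded DNA library (Tris/NaCl/DTT/glycerol buffer, room temperature, 30 min), washed, crosslinked with 0.1% formaldehyde, proximity-ligated using BsaI/T4 ligase for 1 h at 37 °C, PCR-amplified and read on an Illumina NextSeq500. Each hexamer's frequency of reads for a factor, divided by the matching frequency for the tag-only sample, gives the binding signal.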

[2] = target: ETV5 (Homo sapiens, UniProt P41161 1-510)
Sequence of ETV5 (P41161 whole entry): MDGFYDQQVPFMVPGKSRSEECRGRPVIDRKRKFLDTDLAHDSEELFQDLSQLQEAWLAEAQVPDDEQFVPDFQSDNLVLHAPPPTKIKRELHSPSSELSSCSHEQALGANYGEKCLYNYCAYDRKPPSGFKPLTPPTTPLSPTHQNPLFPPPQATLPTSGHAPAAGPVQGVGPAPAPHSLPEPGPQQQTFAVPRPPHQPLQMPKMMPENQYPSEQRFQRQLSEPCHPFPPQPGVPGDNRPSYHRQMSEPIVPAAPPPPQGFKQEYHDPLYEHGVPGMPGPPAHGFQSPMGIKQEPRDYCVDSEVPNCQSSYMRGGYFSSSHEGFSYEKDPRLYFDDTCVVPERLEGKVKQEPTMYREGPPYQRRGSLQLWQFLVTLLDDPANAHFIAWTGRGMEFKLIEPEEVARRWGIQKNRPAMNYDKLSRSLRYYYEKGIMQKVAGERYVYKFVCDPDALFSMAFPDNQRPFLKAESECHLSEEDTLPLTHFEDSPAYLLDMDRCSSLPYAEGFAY
Outline: as §1

[3] = target: T2, SPIC (Homo sapiens, UniProt Q8N5J4 1-248)
T2 sequence: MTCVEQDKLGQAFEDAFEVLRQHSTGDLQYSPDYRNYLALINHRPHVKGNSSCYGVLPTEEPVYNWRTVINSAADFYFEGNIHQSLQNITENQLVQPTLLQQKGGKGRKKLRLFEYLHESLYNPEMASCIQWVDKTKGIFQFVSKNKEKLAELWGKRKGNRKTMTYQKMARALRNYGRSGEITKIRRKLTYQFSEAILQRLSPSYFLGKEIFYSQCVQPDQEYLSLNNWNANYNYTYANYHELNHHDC
Outline: as §1

[4] = target: ELF4 (Homo sapiens, UniProt Q99607 1-663)
Sequence of ELF4 (Q99607 whole entry): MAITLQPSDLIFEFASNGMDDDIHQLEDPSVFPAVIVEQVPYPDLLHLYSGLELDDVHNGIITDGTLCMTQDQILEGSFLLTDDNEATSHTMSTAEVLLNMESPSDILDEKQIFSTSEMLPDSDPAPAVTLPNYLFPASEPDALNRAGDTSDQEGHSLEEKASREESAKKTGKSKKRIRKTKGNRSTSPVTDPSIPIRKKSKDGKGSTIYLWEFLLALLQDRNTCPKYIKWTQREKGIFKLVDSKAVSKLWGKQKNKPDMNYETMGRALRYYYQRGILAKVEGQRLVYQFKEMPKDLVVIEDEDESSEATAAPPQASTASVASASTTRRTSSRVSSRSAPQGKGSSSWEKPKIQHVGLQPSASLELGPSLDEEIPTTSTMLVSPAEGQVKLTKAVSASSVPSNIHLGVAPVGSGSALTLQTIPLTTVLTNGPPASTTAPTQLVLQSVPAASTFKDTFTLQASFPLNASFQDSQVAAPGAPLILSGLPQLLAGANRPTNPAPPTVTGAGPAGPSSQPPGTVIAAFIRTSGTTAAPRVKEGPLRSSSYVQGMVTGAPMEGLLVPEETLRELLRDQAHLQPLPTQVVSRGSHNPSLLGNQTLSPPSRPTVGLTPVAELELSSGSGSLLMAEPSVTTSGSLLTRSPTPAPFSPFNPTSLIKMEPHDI
Outline: as §1

[5] = target: T3, ELK4 (Homo sapiens, UniProt P28324-2 1-405)
T3 sequence: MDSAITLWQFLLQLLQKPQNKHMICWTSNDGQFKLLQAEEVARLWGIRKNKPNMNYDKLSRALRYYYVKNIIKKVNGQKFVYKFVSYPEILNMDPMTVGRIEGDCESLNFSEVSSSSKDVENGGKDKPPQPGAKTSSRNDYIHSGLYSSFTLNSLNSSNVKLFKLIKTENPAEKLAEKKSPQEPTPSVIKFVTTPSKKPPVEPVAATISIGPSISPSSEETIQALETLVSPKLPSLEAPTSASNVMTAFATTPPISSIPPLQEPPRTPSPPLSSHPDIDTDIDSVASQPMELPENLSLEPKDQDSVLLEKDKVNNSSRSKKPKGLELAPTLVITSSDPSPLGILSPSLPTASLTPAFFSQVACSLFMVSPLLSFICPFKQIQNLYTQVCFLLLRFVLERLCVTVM
Outline: as §1

[6] = target: T4, ETV2 (Homo sapiens, UniProt O00321 1-342)
T4 sequence: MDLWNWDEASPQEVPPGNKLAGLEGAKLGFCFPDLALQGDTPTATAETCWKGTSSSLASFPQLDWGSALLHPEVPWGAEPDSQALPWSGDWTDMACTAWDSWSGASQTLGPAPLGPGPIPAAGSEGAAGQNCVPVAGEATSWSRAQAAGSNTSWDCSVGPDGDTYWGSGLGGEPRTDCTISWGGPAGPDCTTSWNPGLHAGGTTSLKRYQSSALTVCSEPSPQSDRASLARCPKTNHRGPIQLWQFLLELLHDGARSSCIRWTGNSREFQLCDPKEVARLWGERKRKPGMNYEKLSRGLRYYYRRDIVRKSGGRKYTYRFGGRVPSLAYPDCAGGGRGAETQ
Outline: as §1

[7] = target: ETV1 (Homo sapiens, UniProt P50549 1-477)
Sequence of ETV1 (P50549 whole entry): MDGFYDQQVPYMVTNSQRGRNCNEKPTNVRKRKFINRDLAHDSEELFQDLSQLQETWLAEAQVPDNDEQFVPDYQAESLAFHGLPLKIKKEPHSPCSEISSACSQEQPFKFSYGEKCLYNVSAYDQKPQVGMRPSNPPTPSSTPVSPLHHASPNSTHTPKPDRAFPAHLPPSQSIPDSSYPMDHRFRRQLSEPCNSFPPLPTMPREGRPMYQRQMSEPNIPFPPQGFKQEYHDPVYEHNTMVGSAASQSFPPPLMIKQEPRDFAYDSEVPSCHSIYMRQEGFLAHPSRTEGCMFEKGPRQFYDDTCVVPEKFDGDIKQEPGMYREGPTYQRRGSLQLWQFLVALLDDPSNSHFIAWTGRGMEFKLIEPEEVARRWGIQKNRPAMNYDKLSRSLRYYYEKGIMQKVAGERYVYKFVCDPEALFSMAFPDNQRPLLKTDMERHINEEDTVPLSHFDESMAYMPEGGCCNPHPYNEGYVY
Outline: as §1

[8] = target: T5, ERF (Homo sapiens, UniProt P50548 1-548)
T5 sequence: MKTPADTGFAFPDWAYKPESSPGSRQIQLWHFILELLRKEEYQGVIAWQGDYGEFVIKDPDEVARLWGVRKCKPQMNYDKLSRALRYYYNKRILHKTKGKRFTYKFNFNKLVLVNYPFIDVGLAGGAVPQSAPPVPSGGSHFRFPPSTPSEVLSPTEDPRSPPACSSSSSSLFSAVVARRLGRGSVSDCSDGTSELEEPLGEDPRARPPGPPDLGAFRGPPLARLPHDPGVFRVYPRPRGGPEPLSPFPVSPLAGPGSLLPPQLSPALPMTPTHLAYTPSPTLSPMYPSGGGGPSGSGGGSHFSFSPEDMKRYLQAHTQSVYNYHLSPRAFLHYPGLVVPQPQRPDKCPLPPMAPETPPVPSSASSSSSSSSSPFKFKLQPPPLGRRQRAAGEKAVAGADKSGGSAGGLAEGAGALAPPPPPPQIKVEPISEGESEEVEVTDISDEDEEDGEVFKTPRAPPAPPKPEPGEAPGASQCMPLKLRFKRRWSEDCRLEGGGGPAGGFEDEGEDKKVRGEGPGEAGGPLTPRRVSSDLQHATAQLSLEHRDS
Outline: as §1

[9] = target: T6, ETV3L (Homo sapiens, UniProt Q6ZN32 1-361)
T6 sequence: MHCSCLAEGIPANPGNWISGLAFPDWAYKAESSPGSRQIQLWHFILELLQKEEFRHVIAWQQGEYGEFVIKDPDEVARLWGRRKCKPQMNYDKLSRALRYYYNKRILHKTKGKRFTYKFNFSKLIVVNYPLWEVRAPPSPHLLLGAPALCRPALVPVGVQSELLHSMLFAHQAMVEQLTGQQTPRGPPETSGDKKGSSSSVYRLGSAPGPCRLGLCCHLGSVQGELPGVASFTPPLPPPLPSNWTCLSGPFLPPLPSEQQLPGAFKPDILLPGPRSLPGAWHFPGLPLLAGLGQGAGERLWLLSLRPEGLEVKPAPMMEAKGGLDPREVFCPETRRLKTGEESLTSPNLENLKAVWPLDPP
Outline: as §1

[10] = target: T7, ETS2 (Homo sapiens, UniProt P15036 1-469)
T7 sequence: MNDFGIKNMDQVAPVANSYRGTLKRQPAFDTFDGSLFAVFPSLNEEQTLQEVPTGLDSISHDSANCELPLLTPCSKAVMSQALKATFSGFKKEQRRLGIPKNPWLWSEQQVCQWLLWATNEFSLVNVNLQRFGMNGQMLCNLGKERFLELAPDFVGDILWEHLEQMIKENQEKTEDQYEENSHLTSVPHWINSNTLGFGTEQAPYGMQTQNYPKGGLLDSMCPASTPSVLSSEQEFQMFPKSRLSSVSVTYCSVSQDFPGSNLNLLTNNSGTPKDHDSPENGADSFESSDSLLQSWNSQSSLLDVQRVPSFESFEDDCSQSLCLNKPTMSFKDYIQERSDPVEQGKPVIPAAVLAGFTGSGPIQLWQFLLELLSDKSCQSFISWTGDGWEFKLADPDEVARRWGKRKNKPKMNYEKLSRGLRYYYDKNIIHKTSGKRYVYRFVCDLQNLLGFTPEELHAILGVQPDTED
Outline: as §1

[11] = target: T8, SPDEF (Homo sapiens, UniProt O95238 1-335)
T8 sequence: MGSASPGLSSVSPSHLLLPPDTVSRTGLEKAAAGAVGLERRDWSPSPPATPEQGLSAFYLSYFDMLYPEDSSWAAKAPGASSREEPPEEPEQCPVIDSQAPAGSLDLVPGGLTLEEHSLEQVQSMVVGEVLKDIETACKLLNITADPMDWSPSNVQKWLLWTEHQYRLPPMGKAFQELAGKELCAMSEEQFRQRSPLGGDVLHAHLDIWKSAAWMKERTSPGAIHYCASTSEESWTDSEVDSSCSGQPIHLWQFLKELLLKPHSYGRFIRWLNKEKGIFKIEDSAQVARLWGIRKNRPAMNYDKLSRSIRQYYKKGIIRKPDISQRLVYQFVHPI
Outline: as §1

[12] = target: T9, ETV7 (Homo sapiens, UniProt Q9Y603 1-341)
T9 sequence: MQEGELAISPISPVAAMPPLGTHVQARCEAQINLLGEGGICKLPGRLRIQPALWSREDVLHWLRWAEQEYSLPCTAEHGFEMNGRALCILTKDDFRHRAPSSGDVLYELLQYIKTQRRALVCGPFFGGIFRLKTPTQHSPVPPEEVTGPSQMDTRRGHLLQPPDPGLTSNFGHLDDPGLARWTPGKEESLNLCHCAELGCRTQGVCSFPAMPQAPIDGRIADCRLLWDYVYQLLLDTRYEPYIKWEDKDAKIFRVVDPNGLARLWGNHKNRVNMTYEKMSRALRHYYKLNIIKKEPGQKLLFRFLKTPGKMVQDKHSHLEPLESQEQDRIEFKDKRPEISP
Outline: as §1

[13] = target: T10, ELF5 (Homo sapiens, UniProt Q9UKW6-2 1-255)
T10 sequence: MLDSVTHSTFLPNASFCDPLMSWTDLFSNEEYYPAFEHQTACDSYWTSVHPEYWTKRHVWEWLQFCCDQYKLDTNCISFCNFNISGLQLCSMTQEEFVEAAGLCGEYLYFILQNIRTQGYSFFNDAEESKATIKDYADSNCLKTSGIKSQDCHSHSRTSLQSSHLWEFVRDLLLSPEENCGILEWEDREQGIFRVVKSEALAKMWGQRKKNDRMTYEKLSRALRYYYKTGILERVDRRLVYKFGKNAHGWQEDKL
Outline: as §1

[14] = target: T11, ETV3 (Homo sapiens, UniProt P41162-2 1-143)
T11 sequence: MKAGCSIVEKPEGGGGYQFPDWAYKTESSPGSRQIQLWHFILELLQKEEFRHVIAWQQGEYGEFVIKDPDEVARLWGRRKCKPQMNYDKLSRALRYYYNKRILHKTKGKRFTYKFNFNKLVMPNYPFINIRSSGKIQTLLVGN
Outline: as §1

[15] = target: ETV6 (Homo sapiens, UniProt P41212 1-452)
Sequence of ETV6 (P41212 whole entry): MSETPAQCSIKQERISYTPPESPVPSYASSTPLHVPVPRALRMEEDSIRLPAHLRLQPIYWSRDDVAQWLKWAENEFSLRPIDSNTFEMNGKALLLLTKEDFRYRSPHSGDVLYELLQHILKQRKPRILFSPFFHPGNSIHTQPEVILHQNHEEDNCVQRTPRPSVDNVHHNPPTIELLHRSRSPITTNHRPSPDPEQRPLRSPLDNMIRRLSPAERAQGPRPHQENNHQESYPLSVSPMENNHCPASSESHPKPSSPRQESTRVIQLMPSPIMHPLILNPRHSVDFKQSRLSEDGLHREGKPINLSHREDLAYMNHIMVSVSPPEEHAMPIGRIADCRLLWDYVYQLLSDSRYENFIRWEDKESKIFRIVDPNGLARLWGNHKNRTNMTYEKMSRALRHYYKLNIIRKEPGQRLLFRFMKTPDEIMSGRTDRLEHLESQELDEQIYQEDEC
Outline: as §1

[16] = target: T12, ELF3 (Homo sapiens, UniProt P78545 1-371)
T12 sequence: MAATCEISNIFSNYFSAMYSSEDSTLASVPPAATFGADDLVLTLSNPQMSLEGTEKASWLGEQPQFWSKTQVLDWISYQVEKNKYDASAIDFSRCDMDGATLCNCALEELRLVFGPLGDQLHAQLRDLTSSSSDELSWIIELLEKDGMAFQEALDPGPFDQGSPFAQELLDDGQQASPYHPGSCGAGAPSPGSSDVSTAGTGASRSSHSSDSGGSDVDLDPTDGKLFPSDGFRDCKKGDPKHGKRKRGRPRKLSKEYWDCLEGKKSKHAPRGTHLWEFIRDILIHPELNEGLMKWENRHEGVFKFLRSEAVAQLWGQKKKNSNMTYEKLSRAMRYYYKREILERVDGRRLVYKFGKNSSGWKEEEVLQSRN
Outline: as §1

Sequence | binding signal [1] | binding signal [2] | binding signal [3] | binding signal [4] | binding signal [5] | binding signal [6] | binding signal [7] | binding signal [8] | binding signal [9] | binding signal [10] | binding signal [11] | binding signal [12] | binding signal [13] | binding signal [14] | binding signal [15] | binding signal [16]
ACACTG | 1.01 fold enrichment (6-mer frequency, TF over GST control) | 1.07 fold enrichment (6-mer frequency, TF over GST control) | 1.3 fold enrichment (6-mer frequency, TF over GST control) | 1.03 fold enrichment (6-mer frequency, TF over GST control) | 1.14 fold enrichment (6-mer frequency, TF over GST control) | 1.04 fold enrichment (6-mer frequency, TF over GST control) | 1.15 fold enrichment (6-mer frequency, TF over GST control) | 1.17 fold enrichment (6-mer frequency, TF over GST control) | 1.11 fold enrichment (6-mer frequency, TF over GST control) | 1.06 fold enrichment (6-mer frequency, TF over GST control) | 1.05 fold enrichment (6-mer frequency, TF over GST control) | 1.03 fold enrichment (6-mer frequency, TF over GST control) | 1.05 fold enrichment (6-mer frequency, TF over GST control) | 1.01 fold enrichment (6-mer frequency, TF over GST control) | 1.04 fold enrichment (6-mer frequency, TF over GST control) | –
ACAATG | 1.08 fold enrichment (6-mer frequency, TF over GST control) | 1.11 fold enrichment (6-mer frequency, TF over GST control) | 1.08 fold enrichment (6-mer frequency, TF over GST control) | 1.13 fold enrichment (6-mer frequency, TF over GST control) | 1.16 fold enrichment (6-mer frequency, TF over GST control) | – | 1.07 fold enrichment (6-mer frequency, TF over GST control) | 1.12 fold enrichment (6-mer frequency, TF over GST control) | 1.03 fold enrichment (6-mer frequency, TF over GST control) | 1.09 fold enrichment (6-mer frequency, TF over GST control) | 1.03 fold enrichment (6-mer frequency, TF over GST control) | 1.12 fold enrichment (6-mer frequency, TF over GST control) | 1.08 fold enrichment (6-mer frequency, TF over GST control) | 1.11 fold enrichment (6-mer frequency, TF over GST control) | 1.06 fold enrichment (6-mer frequency, TF over GST control) | 1.17 fold enrichment (6-mer frequency, TF over GST control)
